# Source: PubChem BioAssay (NCI)
# About 83,000 compounds went through this panel and 20% of them were active in at least one assay; those are over-represented in the sample as a whole.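 Cell lines were cultured in 96-well plates, exposed to a single compound concentration, and assessed for percent growth 48 hours later.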 A number with no mark means an inactive call. Active and inactive are the calls of the source. Rule for the calls: active = growth percent below 10; inactive = the rest.
# Assays:
# Test in all cases: NCI-60 one-dose screen, 48 h (100 = growth as untreated, 0 = no growth, -100 = all killed)
# Details in all cases: 10 µM unless noted
# HCT-15 colon = tested on: HCT-15 colon
# HT29 colon = tested on: HT29 colon
# SNB-75 CNS = tested on: SNB-75 CNS
# SNB-19 CNS = tested on: SNB-19 CNS
# U251 CNS = tested on: U251 CNS
# PC-3 prostate = tested on: PC-3 prostate
# SK-MEL-5 melanoma = tested on: SK-MEL-5 melanoma
# UACC-62 melanoma = tested on: UACC-62 melanoma
# LOX IMVI melanoma = tested on: LOX IMVI melanoma
# SK-MEL-28 melanoma = tested on: SK-MEL-28 melanoma
# SK-MEL-2 melanoma = tested on: SK-MEL-2 melanoma
# EKVX NSCLC = tested on: EKVX NSCLC
# SN12C renal = tested on: SN12C renal
# UO-31 renal = tested on: UO-31 renal
# TK-10 renal = tested on: TK-10 renal
# ACHN renal = tested on: ACHN renal
# CAKI-1 renal = tested on: CAKI-1 renal
# A498 renal = tested on: A498 renal
# CCRF-CEM leukemia = tested on: CCRF-CEM leukemia
# MOLT-4 leukemia = tested on: MOLT-4 leukemia
SMILES,growth (HCT-15 colon),growth (HT29 colon),growth (SNB-75 CNS),growth (SNB-19 CNS) [%],growth (U251 CNS),growth (PC-3 prostate) [%],growth (SK-MEL-5 melanoma),growth (UACC-62 melanoma),growth (LOX IMVI melanoma),growth (SK-MEL-28 melanoma),growth (SK-MEL-2 melanoma),growth (EKVX NSCLC) [%],growth (SN12C renal) [%],growth (UO-31 renal),growth (TK-10 renal),growth (ACHN renal),growth (CAKI-1 renal),growth (A498 renal),growth (CCRF-CEM leukemia),growth (MOLT-4 leukemia)
COc1ccc(-c2csc(NC(=O)CSc3nc(C)cc(=O)[nH]3)n2)cc1,102%,107%,95.9%,89.3,102%,94.9,96.7%,87.7%,96.3%,106%,103%,96.1,98.2,99%,107%,105%,109%,103%,106%,110%
COC(=O)[C@H]1Cc2c([nH]c3ccccc23)[C@H](c2ccc3c(c2)OCO3)N1,100%,106%,74.8%,96.4,96.8%,93.2,101%,88.1%,93.6%,108%,113%,95.5,100,80.2%,96%,98.4%,82.3%,97.5%,96.4%,100%
COc1ccc(C(c2cc(OC)c(OC)c(OC)c2)n2cncn2)cc1O (stereo not given),14%,5.3% (active),48.6%,33.3,15.3%,21.2,14.6%,32%,43.5%,57%,55.9%,39.8,39.3,58%,61.3%,52.4%,40.4%,9.66% (active),9.34% (active),16.7%
CCCCC/C=C/CCC(=O)N[C@H]1[C@H](Oc2c3cc4cc2Oc2ccc(cc2Cl)[C@@H](O[C@@H]2O[C@H](CO)[C@@H](O)[C@H](O)[C@H]2NC(C)=O)[C@@H]2NC(=O)[C@H](NC(=O)[C@@H]4NC(=O)[C@H]4NC(=O)[C@@H](Cc5ccc(c(Cl)c5)O3)NC(=O)[C@@H](N)c3ccc(O)c(c3)Oc3cc(O)cc4c3)c3ccc(O)c(c3)-c3c(O[C@H]4O[C@H](CO)[C@@H](O)[C@H](O)[C@@H]4O)cc(O)cc3[C@H](C(=O)O)NC2=O)O[C@H](CO)[C@H](O)[C@@H]1O,111%,103%,109%,87.3,95.7%,89.9,108%,96.4%,91.5%,119%,112%,96.4,94.7,82%,112%,103%,84.1%,102%,113%,101%
Cc1ccc(S(=O)(=O)c2nc(-c3ccccc3)oc2S(C)=O)cc1 (stereo not given),-53.1% (active),-31.8% (active),66.7%,68.9,45.1%,22.3,44.4%,50.6%,-87.7% (active),-63.2% (active),50.3%,55.6,40.2,-80.5% (active),-94.8% (active),-99.2% (active),-98.4% (active),75.9%,-41% (active),-29.5% (active)
CCN(CC)CCOc1ccc(/C(=C(\C)Cc2ccc(OC)cc2)c2ccc(O)cc2)cc1,5.11% (active),-70.5% (active),25.1%,26.6,-30.3% (active),15.2,-96.4% (active),-70.7% (active),-64.9% (active),-71% (active),-45.7% (active),66.5,54.9,-34.2% (active),35.8%,18.9%,-21.3% (active),92.9%,-3.51% (active),-9% (active)
CN1CCN(Cn2nc(-c3cc(Cl)cc(Cl)c3Cl)oc2=S)CC1,99.5%,102%,80.9%,95.4,97.5%,92.1,101%,99.7%,93.8%,110%,95.3%,102,93.9,138%,110%,98.1%,59.5%,95%,272%,122%
C=CCNc1nc(O)c(/C=C2\C=Nc3ncccc32)s1,24.7%,26.4%,-67.3% (active),11,0.764% (active),12.6,2.01% (active),9.75% (active),0.553% (active),-2.4% (active),-8.35% (active),30.5,24,3.09% (active),1.67% (active),-1.22% (active),30.2%,-34.5% (active),7.13% (active),5.78% (active)
CO[C@H]1/C=C/O[C@@]2(C)Oc3c(C)c(O)c4c(O)c(c5c(nc6cc(C)ccn65)c4c3C2=O)NC(=O)/C(C)=C\C=C\[C@H](C)[C@H](O)[C@@H](C)C(O)[C@@H](C)[C@H](OC(C)=O)[C@@H]1C (stereo not given in full),103%,96.7%,86.4%,99.9,98.2%,90.4,103%,98%,95.9%,104%,93.1%,101,98.6,76.3%,102%,99.5%,94.6%,134%,101%,89.8%
CC1(C)CC[C@]2(CO)CC[C@]3(C)[C@H](CC[C@@H]4[C@@]5(C)CC[C@H](O)C(C)(C)[C@@H]5CC[C@]43C)[C@H]2[C@H]1O,93.4%,56.3%,-33.7% (active),96.1,62.3%,68.2,91.8%,90.6%,76.2%,91.2%,104%,106,65.6,114%,58.7%,77.2%,99.9%,91.5%,98.5%,86.3%
NC(=O)[C@@H]1Cc2ccccc2CN1C(=O)c1ccc2c(c1)Cc1ccccc1-2,74.6%,89.1%,85.7%,86.7,83%,61.9,46.6%,-36.9% (active),90.8%,116%,92.8%,83.1,92.4,61.3%,93.4%,90.5%,80.9%,89.2%,81.9%,71.1%
O=C1/C(=C/c2ccc(-c3ccc(Cl)cc3)o2)SC(=S)N1CCc1ccc(O)cc1,67.5%,25.2%,25.8%,87.2,22.2%,53.2,94.5%,50.5%,75.1%,93.6%,58.5%,80.5,63,28.5%,51.1%,65.3%,20.4%,58.9%,13.5%,15.3%
CN1CCN(Cc2ccc(NC(=O)c3cncc(C#Cc4cnc(N)c5ncccc45)c3)cc2Cl)CC1,63.8%,52.4%,105%,106,-64.6% (active),91.6,78.4%,98.5%,86.5%,45.1%,56.5%,106,92.5,64.7%,104%,41.8%,73.5%,104%,-2.07% (active),83%
COc1c(O[C@@H]2OC(CO)[C@H](O)[C@H](O)C2O)cc2oc3cc(O)c(CC=C(C)C)c(O)c3c(=O)c2c1CC=C(C)C (stereo not given in full),97.9%,93.6%,93.9%,96.1,77.9%,73.8,97.8%,83.8%,85.2%,106%,97.3%,93.5,84.4,90.8%,110%,96.5%,103%,83.8%,92.9%,62.2%
